# According to PubChem BioAssay (NCI):
# The panel holds about 79,000 compounds, 15% with a hit somewhere; the sample as a whole holds those more often. Values without a mark were called inactive. Active and inactive are the calls of the source. No stated cut-off is given here; in the data, active means growth inhibition above about 70%; inactive means the rest.
# Tests used:
# [1] = NCI Yeast Anticancer Drug Screen. Data for the rad50 strain (AID 155);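 further: 0% = growth of vehicle-only cultures of the same strain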; conditions: S. cerevisiae rad50 strain growth inhibition, active compounds read high
# Outline: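 Inhibition values express reduced yeast growth in compound-treated cultures relative to vehicle-treated controls.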
# [2] = NCI Yeast Anticancer Drug Screen. Data for the mec2-1 strain (AID 157); conditions: S. cerevisiae mec2-1 strain, active compounds read high
# Outline: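 mec2-1 yeast strain, carrying an alteration in DNA damage repair or cell cycle control, was exposed to compounds; growth inhibition was measured relative to vehicle-treated controls.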
# [3] = NCI Yeast Anticancer Drug Screen. Data for the sgs1 mgt1 strain (AID 161);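 further: 0% = growth of cultures given vehicle only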; conditions: S. cerevisiae sgs1 mgt1 strain, active compounds read high
# Outline: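 Compounds are added to genetically altered yeast, and growth is compared with cultures given vehicle alone to give percent inhibition.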
# [4] = NCI Yeast Anticancer Drug Screen. Data for the cln2 rad14 strain (AID 165);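 further: 0% = growth equal to vehicle treated cultures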; conditions: S. cerevisiae cln2 rad14 strain, active compounds read high
# Outline: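 Yeast carrying cln2 and rad14 alterations (cell cycle control and DNA damage repair) were exposed to compounds. Growth inhibition was measured against vehicle-treated controls.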
# [5] = NCI Yeast Anticancer Drug Screen. Data for the bub3 strain (AID 167); conditions: S. cerevisiae bub3 mutant strain, active compounds read high
# Outline: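 Steps: expose the mutant yeast strain to compound; grow alongside vehicle-treated cultures; measure growth; express inhibition against the vehicle cultures.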
# [6] = NCI Yeast Anticancer Drug Screen. Data for the mlh1 rad18 strain (AID 175); conditions: S. cerevisiae mlh1 rad18 strain growth inhibition, active compounds read high
# Outline: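 Growth inhibition of the yeast strain was measured after compound exposure and expressed relative to vehicle-treated controls. The strain carries defined defects in DNA damage repair.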
# [7] = at 5.0 µM (retest, dose inferred, filed as 0.5)
# [8] = at 50.0 µM (retest, dose inferred, filed as 5.0)
SMILES,"growth inhibition [1, 7]","growth inhibition [1, 8]",growth inhibition ([1]; at 50.0 µM),"growth inhibition [2, 7]","growth inhibition [2, 8]",growth inhibition ([2]; at 50.0 µM),"growth inhibition [3, 7]","growth inhibition [3, 8]",growth inhibition ([3]; at 50.0 µM),"growth inhibition [4, 7]","growth inhibition [4, 8]",growth inhibition ([4]; at 50.0 µM),"growth inhibition [5, 7]","growth inhibition [5, 8]",growth inhibition ([5]; at 50.0 µM),"growth inhibition [6, 7]","growth inhibition [6, 8]",growth inhibition ([6]; at 50.0 µM)
O=C1CC2CCCC(C1)N2Cc1ccccc1,2%,26%,71.5% (active),4%,28%,-6.1%,15%,47%,62.5%,-69%,47%,37.5%,-2%,25%,34.9%,7%,24%,51.7%
ClC1=C(Cl)C2(Cl)C(Cl)CC1(Cl)C2(Cl)Cl (configuration not stated),0%,-1%,62%,-5%,-1%,40.5%,-3%,-24%,68.5%,0%,-9%,70.2% (active),0%,2%,1.4%,14%,2%,83.7% (active)
CN(C=O)NC(=O)N(CCCl)N=O,19%,21%,55.2%,13%,1%,62.5%,22%,21%,-13.2%,23%,16%,11.2%,12%,4%,-9.1%,16%,23%,-11.4%
O=[N+]([O-])c1ccc(N2CCOCC2)c2c1no[n+]2[O-],98% (active),99% (active),90.9% (active),99% (active),100% (active),94% (active),94% (active),99% (active),89% (active),55%,99% (active),74% (active),91% (active),99% (active),92.2% (active),98% (active),99% (active),84.2% (active)
Cc1ccc(S(=O)(=O)/N=[Se](\C)c2ccccc2)cc1 (configuration not stated),16%,94% (active),93.7% (active),11%,95% (active),68.5%,18%,83% (active),90.7% (active),-1%,56%,60.9%,2%,83% (active),80% (active),13%,91% (active),87.4% (active)
ClCCN(Cc1ccccc1)CC1COc2ccccc2O1 (configuration not stated),10%,72% (active),91.2% (active),-1%,79% (active),92.1% (active),7%,95% (active),90.5% (active),-2%,34%,82.7% (active),11%,90% (active),97.3% (active),15%,94% (active),97.3% (active)
CC(=O)c1cc2c(cc1O)C(C)(C)CCC2(C)C,3%,3%,97.8% (active),1%,0%,98.7% (active),2%,1%,47.7%,0%,0%,95.6% (active),3%,7%,95% (active),-2%,-5%,98.8% (active)
C(=P(c1ccccc1)(c1ccccc1)c1ccccc1)[P+](c1ccccc1)(c1ccccc1)c1ccccc1.[Cl][Fe]([Cl])([Cl])[Br],98% (active),99% (active),99.5% (active),98% (active),99% (active),99.5% (active),99% (active),99% (active),99.5% (active),98% (active),99% (active),99.2% (active),98% (active),99% (active),99.5% (active),99% (active),99% (active),99.4% (active)
ClCCN1CCOCC1,95% (active),97% (active),98% (active),94% (active),99% (active),98.8% (active),89% (active),98% (active),98.3% (active),71% (active),98% (active),95.8% (active),34%,98% (active),98.1% (active),91% (active),98% (active),98.8% (active)
Clc1cc[c]([Tl][c]2ccc(Cl)cc2)cc1,94% (active),98% (active),22.9%,97% (active),100% (active),11.2%,90% (active),99% (active),82.8% (active),92% (active),97% (active),94.3% (active),95% (active),98% (active),89.7% (active),94% (active),98% (active),-1.3%
CC(=O)OCC12CC(O)C(C)=CC1OC1C(O)C(OC(C)=O)C2(C)C12CO2 (configuration not stated),8%,33%,91.8% (active),12%,36%,91% (active),13%,36%,90.3% (active),16%,39%,77.3% (active),8%,21%,91.8% (active),8%,37%,92.1% (active)
O=C(Nc1n[c]([Hg][Cl])[c]([Hg][Cl])s1)OCc1ccccc1,99% (active),98% (active),99% (active),99% (active),99% (active),99.5% (active),98% (active),99% (active),99.3% (active),34%,99% (active),98.9% (active),100% (active),99% (active),99.2% (active),99% (active),98% (active),98.9% (active)
O=[N+]([O-])C=C([SH2+])[SH2+].O=[N+]([O-])C=C([SH2+])[SH2+].[Ni+2].c1ccc(C[P+](c2ccccc2)(c2ccccc2)c2ccccc2)cc1,3%,44%,93.5% (active),7%,72% (active),97.7% (active),5%,52%,96.7% (active),-7%,19%,87.8% (active),-1%,47%,96.2% (active),26%,83% (active),93.3% (active)
CC(=O)[O-].CC(=O)[O-].O=C(N/N=C/c1cc(Cl)cc(Cl)c1[OH2+])c1ccncc1.[Zn+2],4%,9%,31%,-1%,11%,48.4%,7%,30%,60.8%,0%,-4%,38%,1%,10%,32.6%,2%,11%,70% (active)
CC(C)c1ccccc1OP(=S)(S)Oc1ccccc1C(C)C,4%,38%,82.8% (active),5%,24%,2.75%,1%,45%,72.8% (active),4%,54%,87.3% (active),0%,54%,37%,0%,68%,79% (active)
CC[n+]1c(/C=C/c2ccc(N(CCCl)CCCl)cc2)ccc2cc(Br)ccc21,97% (active),97% (active),85.5% (active),96% (active),96% (active),84% (active),98% (active),98% (active),82.9% (active),90% (active),90% (active),82% (active),96% (active),96% (active),85.2% (active),96% (active),96% (active),82.2% (active)
COc1cc(/C=C(/C)[N+](=O)[O-])c([N+](=O)[O-])cc1OC,29%,75% (active),88.3% (active),2%,33%,85.5% (active),14%,65%,71.7% (active),3%,29%,14.8%,0%,54%,67%,10%,35%,71.7% (active)
O=[N+]([O-])O.[In],9%,49%,11.6%,17%,53%,44.2%,6%,43%,50.3%,3%,22%,-24.1%,11%,58%,-1.85%,13%,55%,65.3%
CC(C)NC1CC2CCCCC2CC1c1ccccc1 (configuration not stated),1%,51%,79.8% (active),4%,25%,83.3% (active),10%,68%,90.9% (active),3%,57%,82.3% (active),17%,53%,82.4% (active),20%,74% (active),88.8% (active)
